As a reminder, the AC50 is the concentration giving half of the maximal activity seen.

Several values for one entry are separate records, joined by “and”; a condition that tells them apart may be missing. Equal values may be shown once. About 4,000 (25%) of roughly 16,000 compounds were called active. Roughly 26% stayed inconclusive and do not appear here. Calls come from the whole dose curve; as a rule, active = well fitted curve in the direction sought with a large enough effect; inconclusive = small, poorly fitted or top-dose-only effect, or effect the other way; inactive = no such curve, though single readings can be large or run the other way. A selection follows. Some compounds were tested as several samples or in several runs, with calls that do not always agree.
% is set by controls: 0 for no effect and ±100 for the full control effect.

The target of the assay is Cytochrome P450 2C9 (Homo sapiens) (UniProt P11712). Briefly: Cytochrome panel assay with activity outcomes. The conditions noted are these: recombinant CYP, pro-luciferin dealkylation, luminescence, p450-cyp2c9; series mostly up to 57.1 µM; activity, negative = inhibition: at the top concentration.
Cytochrome P450 2C9 (Homo sapiens), sequence (P11712 whole entry, looked up): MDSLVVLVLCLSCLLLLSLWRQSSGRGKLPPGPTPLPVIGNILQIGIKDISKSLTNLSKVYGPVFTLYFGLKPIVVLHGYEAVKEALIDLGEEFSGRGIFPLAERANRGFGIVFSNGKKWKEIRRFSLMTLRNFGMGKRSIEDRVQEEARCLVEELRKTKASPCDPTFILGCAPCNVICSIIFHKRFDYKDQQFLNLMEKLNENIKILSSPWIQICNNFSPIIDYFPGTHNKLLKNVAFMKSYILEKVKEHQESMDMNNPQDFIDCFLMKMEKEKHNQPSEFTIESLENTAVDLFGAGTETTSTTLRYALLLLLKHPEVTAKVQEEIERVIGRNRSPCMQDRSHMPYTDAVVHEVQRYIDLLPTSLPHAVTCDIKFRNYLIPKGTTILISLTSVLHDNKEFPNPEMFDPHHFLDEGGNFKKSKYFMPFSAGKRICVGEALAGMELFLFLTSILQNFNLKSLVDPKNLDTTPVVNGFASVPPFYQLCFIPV
In the case of `N#CCCn1c(=O)c(-c2ccccc2)nc2cnc(Nc3ccccc3)nc21`, the “activity, negative = inhibition” value was 16.4% (inactive). On the same count and under the same terms, the value for `O=C(O)c1ccc(CNCc2ccccc2)cc1` was 10.3% [at 11.4 µM] (inactive).

Regarding `COc1ccc(-n2c(=O)c(-c3ccc(F)c(F)c3)nc3cncnc32)cc1`, the “activity, negative = inhibition” value was 3.26% (inactive). On to `Fc1ccc(CSc2ncnc3sc4c(c23)CCCC4)cc1`, for which the AC50 is 11.2 µM (active). With `CC(C)CC(=O)N1CCC(O)(CS(=O)(=O)Cc2ccc(Cl)cc2)CC1`, the AC50 result is “inactive”. On to `O=C(Nc1nc(-c2ccccc2)cs1)c1cccc([N+](=O)[O-])c1`, for which the AC50 was 7.08 µM (active). For the molecule `CCCOc1ccc(C2C(=O)N(C3CCCCC3)CC(=O)N2C2CC2)cc1OC` (stereo not given), the AC50 was 10 µM (active). `O=C(NCc1ccc2c(c1)OCO2)C1CC(=O)N(C2CCCC2)C1` (stereo not given): the “activity, negative = inhibition” value was -25% (inactive). Still for that read-out and setting: the value for `COc1ccc(Cl)cc1N=Nc1ncc[nH]1` was 19.7% (inactive); that for `O=C(Nc1nnc(CCS(=O)(=O)c2ccc(Br)cc2)s1)c1ccc([N+](=O)[O-])cc1` was 6.65% (inactive). In the case of `Cc1ccc(NC(=O)Nc2ncccc2C)cc1`, the AC50 is 28.2 µM (active). With `COc1ccc(N2C(N)=NC(N)=NC2(C)C)cc1`, the “activity, negative = inhibition” value is 3% (inactive). With `O=C(Nc1ccccc1C(=O)O)c1ccc2ccccc2n1`, the AC50 is 8.91 µM (active). For the molecule `COc1cc(/C=C(/C#N)c2nc3ccccc3[nH]2)ccc1OCC(=O)Nc1ccccc1C`, the AC50 is 3.16 µM (active).

`CN(C)CCCN1c2ccccc2Sc2cnccc21`: the activity, negative = inhibition is 5.82% [at 11.4 µM] (inactive). For the molecule `CCN1CCN(c2nc(C)c3c(n2)CCCC3=O)CC1`, the “activity, negative = inhibition” value is 11.9% (inactive).

Take `Cc1ccc(C(=O)N2CCN(c3ccc(C(F)(F)F)cn3)CC2)cc1`: the AC50 is 15.8 µM (active). `CCOC(=O)c1nnc(-c2ccccc2)nc1NCc1ccccc1`: the AC50 is 25.1 µM (active). On to `COCC(=O)N1CCC2(CC1)CN(Cc1ccc(C#N)cc1)C2`, for which the “activity, negative = inhibition” value is -0.1% (inactive).

In the case of `O=C(O)C/C(=C\c1ccco1)C(=O)O`, the activity, negative = inhibition was 4.79% [at 11.4 µM] (inactive). For `CS[C@]12C(=O)C[C@]3(C)[C@@H](CC[C@@]3(O)C(=O)CO)[C@@H]1CCC1=CC(=O)CC[C@]12C`, the “activity, negative = inhibition” value was 11.9% [at 11.4 µM] (inactive). On the same count and under the same terms, with `O=C(O)[C@@H]1[C@@H](C(=O)O)[C@]23C[C@@]2(C(=O)O)[C@]2(C(=O)O)CCC3=C3CCCC312` the figure was 14% [at 11.4 µM] (inactive). As for `O=C1/C(=C/c2ccccc2)[C@@H](NC2CCCCC2)c2ccccc21`, the AC50 is 3.98 µM (active). In the case of `O=C1c2ccccc2C(=O)N1CCSC(=S)N1CCOCC1`, the “activity, negative = inhibition” value was -12.5% (inactive). Take `C[C@@H](C(=O)Nc1ccc2ccccc2c1)[C@@H]1C[C@@]1(C)[C@@H](NC(=O)c1cnccn1)c1ccccc1`: the AC50 is 0.0631 µM (active). Take `CC1=NNC(=O)C1CCC(=O)N/N=C\c1ccccc1[N+](=O)[O-]` (stereo not given): the “activity, negative = inhibition” value was -22.2% (inactive).

Consider `Cc1cccc(C)c1OCC(O)CNC(C)(C)C` (stereo not given), for which the “activity, negative = inhibition” value was -10.3% (inactive).

On to `COc1cccc(Nc2ncc3nc(CCc4ccccc4)c(=O)n(CCC#N)c3n2)c1`, for which the “activity, negative = inhibition” value is 10.7% (inactive). In the case of `COCC(=O)N1CCC2(CC1)CN(C(c1ccccc1)c1ccccc1)C2`, the “activity, negative = inhibition” value was 6.75% (inactive). The same measure, in the same setting: with `OC[C@@H]1O[C@@H](n2cnc3cncnc32)[C@@H](O)[C@H]1O` the figure was -10.9% (inactive). Same read-out and setting: the value for `Cc1n[nH]c(=O)n1-c1cccc(C(F)(F)F)c1` was -26.8% (inactive). `C[N+](C)(C)/N=C\c1ccc(O)c(O)c1`: the activity, negative = inhibition is -5.12% [at 11.4 µM] (inactive). Still for that read-out and setting: the value for `CCOC(=O)CSc1n[nH]c(NC(=O)c2ccccc2)n1` was -20.3% (inactive). As for `Cc1ccc2nc(N/N=C/c3ccccc3C#N)nc(-c3ccccc3)c2c1`, the AC50 is 7.08 µM (active). As for `Cc1nc(NC(=O)c2ccccc2)sc1-c1csc(Nc2cccc(Cl)c2)n1`, the AC50 was 3.55 µM (active).

Take `O=C(c1[nH]o[n+](=O)c1C(=O)c1csc2ccccc12)c1csc2ccccc12`: the AC50 was 1.58 µM (active).

As to `COc1ccccc1CNC(=O)Cn1nnc(-c2ccncc2)n1`, the AC50 is 7.94 µM (active). In the case of `CC(C)(C)NCC[C@@H](O)c1cc(C(F)(F)F)nc2c(C(F)(F)F)cccc12`, the activity, negative = inhibition is 3.88% [at 11.4 µM] (inactive).

For the molecule `Cc1cc(NC(=O)c2c([N+](=O)[O-])c(C)nn2C)no1`, the AC50 result was “inactive”. On the same count and under the same terms, with `CC(C)CNC(=O)c1ccc(COc2ccc(Cl)cc2Cl)o1` the figure was 3.55 µM (active). With `COc1cccc(C=NC=Nc2cccc(OC)c2)c1`, the “activity, negative = inhibition” value was 22.6% (inactive). The same measure, in the same setting: with `Cc1ccc(S(=O)(=O)N2CCC(C(=O)O)(c3ccccc3)CC2)cc1` the figure was -9.94% [at 11.4 µM] (inactive); with `COc1ccccc1CN1CCCC2(CCN(C(=O)c3c(C)noc3C)CC2)C1`, 4.46% (inactive). Still for that read-out and setting: the value for `COc1c(O)ccc2c1CN1CCc3cc4c(cc3[C@@H]1C2)OCO4` was 1.47% [at 11.4 µM] (inactive). On to `COc1ccc(-c2nc(-c3ccccc3)c(-c3cc([N+](=O)[O-])ccc3C)[nH]2)cc1O`, for which the AC50 is 10 µM (active). In the case of `COc1ccc(C2Nc3ccccc3C(=O)N2Cc2ccco2)cc1COc1ccc([N+](=O)[O-])cc1` (stereo not given), the AC50 is 0.178 µM (active). On to `OCCN1CCN(CC/C=C2\c3ccccc3Sc3ccc(C(F)(F)F)cc32)CC1`, for which the AC50 entry was “inactive”. With `CC(=O)N1CCC2(CC1)CCN(c1cccc(-c3ccccc3)c1)CC2`, the “activity, negative = inhibition” value is -15% (inactive). Still for that read-out and setting: with `CN1[C@@H]2CC[C@H]1CC(OC(=O)c1c[nH]c3ccccc13)C2` (stereo not given in full) the figure was -7.96% (inactive). As for `CCOC(=O)NNc1nncc2ccccc12`, the “activity, negative = inhibition” value is -3.9% [at 25.6 µM] (inactive). Same read-out and setting: with `CC(=O)NCCNc1cc(-c2ccccc2C)ncn1` the figure was 5.2% [at 2.29 µM] (inactive). In the case of `COc1ccc(C(=O)N2CCC[C@@]3(CCN(Cc4ccccc4)C3)C2)cc1`, the “activity, negative = inhibition” value is -7.93% (inactive). As for `O=C(O)c1ccc2c(c1)C(=O)N(C(Cc1ccc(O)cc1)C(=O)O)C2=O` (stereo not given), the “activity, negative = inhibition” value is -5.05% (inactive). Same read-out and setting: with `CC(C)(C)C(=O)NC(=C(Cl)Cl)P(=O)(O)O` the figure was -19.5% (inactive). Turning to `CCn1c(CCNC(=O)c2ccc(Cl)cc2Cl)n[nH]c1=S`, the AC50 entry is “inactive”. Same read-out and setting: with `Cc1scc2c1N(C(=O)CN1CCN(C)CC1)c1ccccc1NC2=O` the entry was “inactive and 2.51 µM (active)”. Regarding `O=c1ccnc(SCc2ccc(Cl)cc2)[nH]1`, the activity, negative = inhibition is -29.9% [at 11.4 µM] (inactive). The same measure, in the same setting: with `COc1ccc(C(=O)N2CCC[C@@]3(CCN(Cc4ccc(C#N)cc4)C3)C2)cc1` the figure was 7.58% (inactive). Take `O=C1c2ccccc2CCC12N=NCC2c1ccc(Cl)cc1` (stereo not given): the AC50 is 14.1 µM (active).

In the case of `Cn1cc(-c2nc3cncnc3n(Cc3ccccc3Cl)c2=O)c2ccccc21`, the “activity, negative = inhibition” value was -18.5% (inactive). Consider `CCNc1ncc2nc(-c3ccc(OC)cc3)c(=O)n(Cc3cccc(OC)c3)c2n1`, for which the “activity, negative = inhibition” value was -9.5% (inactive). As for `CC(C)c1ccccc1-n1c(SCC(=O)N2CCN(c3ccccc3)CC2)nnc1-c1cccnc1`, the AC50 is 11.2 µM (active). For the molecule `COC(=O)[C@@]1(Cc2ccc(F)cc2)[C@H]2c3cc(C(=O)N4CCCC4)n(Cc4ccc(Cl)c(C(F)(F)F)c4)c3C[C@H]2CN1C(=O)c1ccccc1`, the AC50 is 12.6 µM (active). `CCCS(=O)(=O)N1CCCC(C(=O)N2CCN(C(=O)OCC)CC2)C1` (stereo not given): the “activity, negative = inhibition” value is -19.7% (inactive). Same read-out and setting: the value for `Cc1ncc([N+](=O)[O-])n1CC(C)O` (stereo not given) was 10% (inactive). Regarding `COc1cc(-c2nnc(SC/C=C/c3ccccc3)n2N)cc(OC)c1OC`, the “activity, negative = inhibition” value was -22.9% (inactive). Regarding `CN(C)Cc1c[nH]c2nc[nH]c(=O)c12`, the activity, negative = inhibition was 4.29% [at 11.4 µM] (inactive). Same read-out and setting: with `CCOC(=O)[C@]1(CC(=O)O)CCCC1=O` the figure was -6.54% [at 11.4 µM] (inactive). As to `O=C(c1cc2sccc2n1Cc1ccccc1)N1CCN(c2nc3ccccc3s2)CC1`, the AC50 was 2.82 µM (active). With `Cc1onc(-c2ccccc2Cl)c1C(=O)Nc1nnc(Cc2ccc(Cl)cc2)s1`, the AC50 was 1.26 µM (active).

As to `COC(=O)CSc1ccc2nnc(-c3ccc(F)cc3)n2n1`, the AC50 is 10 µM (active). Take `Nc1ccc(C(=O)C[C@H](N)C(=O)O)cc1O`: the activity, negative = inhibition is -13.6% [at 11.4 µM] (inactive).

In the case of `CN(C)c1ccc(-c2cncnc2Nc2ccccc2)cc1`, the activity, negative = inhibition was -6.76% [at 2.29 µM] (inactive). In the case of `CC[C@](N)(C(=O)O)C(C)C`, the “activity, negative = inhibition” value is 1.15% [at 11.4 µM] (inactive). Same read-out and setting: the value for `COc1ccc(CNc2cc(-c3ccccc3CN(C)C)ncn2)c(OC)c1` was 4.22% [at 2.29 µM] (inactive).

As to `CC(=O)CCCCn1c(=O)c2c(ncn2C)n(C)c1=O`, the “activity, negative = inhibition” value was -1.76% [at 25.6 µM] (inactive). The same measure, in the same setting: the value for `Nc1cccc(OCc2nc(N)nc(N)c2-c2ccc(Cl)cc2)c1` was -4.32% [at 11.4 µM] (inactive).

With `CC(=O)OC[C@@H]1O[C@@H](O/N=C2/C[C@@H](O)[C@@H](O)[C@@H]3[C@H]4C(=O)N(c5ccc(F)cc5F)C(=O)[C@@H]4CC[C@H]23)[C@H](OC(C)=O)[C@H](OC(C)=O)[C@@H]1OC(C)=O`, the activity, negative = inhibition was 29.1% [at 11.4 µM] (inactive). `COCOc1ccc(Br)cc1C(=O)[C@H]1O[C@H]1c1cccc(OC)c1`: the activity, negative = inhibition was 8.38% [at 11.4 µM] (inactive). Still for that read-out and setting: the value for `CN1CCN(c2ncnc3ccc(-c4ccc(C(=O)N(C)C)cc4)cc23)CC1` was 17.4% [at 2.29 µM] (inactive); that for `OC(COc1ccc(OCC(O)CN2CCCCCC2)cc1)CN1CCCCCC1` (stereo not given) was -0.623% (inactive).

In the case of `O=C(O)c1cccc(C(=O)O)c1S(=O)Cc1ccccc1` (stereo not given), the activity, negative = inhibition is 7.56% [at 11.4 µM] (inactive).

`Cn1c(=O)c2c(nc(Cl)n2Cc2ccc(Cl)c(Cl)c2)n(C)c1=O`: the AC50 is 6.31 µM (active). In the case of `CCN(CC)C(=O)CSc1nc(O)cc(=O)n1CC`, the “activity, negative = inhibition” value was -12.4% (inactive). On to `CN(CCO)Cc1ncccc1O`, for which the activity, negative = inhibition was -2.29% [at 11.4 µM] (inactive). In the case of `O=C1CCCC=C1[C@@H](O)COCc1ccccc1`, the activity, negative = inhibition is 3.8% [at 11.4 µM] (inactive). On the same count and under the same terms, with `COc1ncc2nc(-c3cn(C)c4ccccc34)c(=O)n(CCC#N)c2n1` the figure was 7.16% (inactive). Take `Cn1cc(-c2nc3cnc(N4CCNCC4)nc3n(C)c2=O)c2ccccc21`: the AC50 was 7.94 µM (active). In the case of `O=C(CCc1ccc(O)cc1)c1c(O)cc(O)cc1O`, the AC50 was 12.6 µM (active). On the same count and under the same terms, with `CCCc1cc(=O)[nH]c(SCc2cc(Cl)ccc2OC(F)F)n1` the figure was 2.82 µM (active). As to `C=CCNS(=O)(=O)c1cccc2cc(C(=O)O)c(O)cc12`, the AC50 was 2.82 µM (active). Take `CC(C)(C)c1nc(SCC(=O)Nc2ccc(N3CCOCC3)cc2)c2ccccc2n1`: the AC50 is 7.94 µM (active). Consider `O=C(O)C1CCC(=O)N(C2CC2)C1c1ccccc1` (stereo not given), for which the “activity, negative = inhibition” value was 1.83% (inactive). For the molecule `CC(=O)/C(=N\N=C(N)N)c1ccccc1`, the activity, negative = inhibition is 11.7% [at 11.4 µM] (inactive). Same read-out and setting: with `O=C(O)c1cc(N=Nc2ccc([N+](=O)[O-])cc2)ccc1O` the figure was -19.1% [at 11.4 µM] (inactive).

For the origin of these results see PubChem BioAssay AID1851 (National Center for Advancing Translational Sciences (NCATS), 2009).
